# Test results reported in article PMC11006913.
# Where a chain is given by its changes, count along the chain named.
# What was measured:
# Assay in all cases: PBM; 200 nM protein, PBS
# Conditions in all cases: dsDNA, one strand shown
# [1] = target: T1, NKX2-4 (Homo sapiens, UniProt Q9H2Z4 175-261, P217L)
# T1 sequence: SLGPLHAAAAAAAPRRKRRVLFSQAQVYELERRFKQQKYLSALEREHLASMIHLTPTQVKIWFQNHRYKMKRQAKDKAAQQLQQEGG
# [2] = target: T2, NKX2-4 (Homo sapiens, UniProt Q9H2Z4 175-261, T231S)
# T2 sequence: T1 sequence with L43P, T57S
# [3] = target: T3, NKX2-4 (Homo sapiens, UniProt Q9H2Z4 175-261)
# T3 sequence: T1 sequence with L43P
# [4] = target: T4, NKX2-4 (Homo sapiens, UniProt Q9H2Z4 175-261, R246Q)
# T4 sequence: T1 sequence with L43P, R72Q
# [5] = target: T5, VENTX (Homo sapiens, UniProt O95231 78-163, R121Q)
# T5 sequence: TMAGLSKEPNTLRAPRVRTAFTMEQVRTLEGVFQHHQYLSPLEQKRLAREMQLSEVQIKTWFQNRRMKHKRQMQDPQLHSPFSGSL
# [6] = target: T6, NKX2-6 (Homo sapiens, UniProt A6NCS4 118-204, F151L)
# T6 sequence: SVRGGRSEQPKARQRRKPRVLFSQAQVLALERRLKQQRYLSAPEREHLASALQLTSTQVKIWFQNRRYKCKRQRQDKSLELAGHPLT
# [7] = target: NKX3-2 (Homo sapiens, UniProt P78367 192-278, P234S)
# Sequence of NKX3-2 (Homo sapiens, UniProt P78367 192-278, P234S) (P78367 192-278 P234S): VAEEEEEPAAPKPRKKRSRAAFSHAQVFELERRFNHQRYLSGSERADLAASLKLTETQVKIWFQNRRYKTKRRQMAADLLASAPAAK
# [8] = target: T7, NKX2-6 (Homo sapiens, UniProt A6NCS4 118-204, R150C)
# T7 sequence: T6 sequence with R33C, L34F
# [9] = target: NKX3-2 (Homo sapiens, UniProt P78367 192-278)
# Sequence of NKX3-2 (Homo sapiens, UniProt P78367 192-278) (P78367 192-278): as the sequence (P78367 192-278 P234S) above, with S43P counted along it
sequence,measurement,setting,value
TCCACTAA,binding signal,[1],"11.6 upbm affinity estimate (log intensity, higher = more binding, comparable within an allelic series)"
same,binding signal,[2],"11.7 upbm affinity estimate (log intensity, higher = more binding, comparable within an allelic series)"
same,binding signal,[3],"11.5 upbm affinity estimate (log intensity, higher = more binding, comparable within an allelic series)"
same,binding signal,[4],"11.7 upbm affinity estimate (log intensity, higher = more binding, comparable within an allelic series)"
GAGTACTC,binding signal,[1],"12.4 upbm affinity estimate (log intensity, higher = more binding, comparable within an allelic series)"
same,binding signal,[2],"12.8 upbm affinity estimate (log intensity, higher = more binding, comparable within an allelic series)"
same,binding signal,[3],"12.3 upbm affinity estimate (log intensity, higher = more binding, comparable within an allelic series)"
same,binding signal,[4],"12.9 upbm affinity estimate (log intensity, higher = more binding, comparable within an allelic series)"
CCTCGTTA,binding signal,[5],"10.3 upbm affinity estimate (log intensity, higher = more binding, comparable within an allelic series)"
CGATTACC,binding signal,[5],"10.2 upbm affinity estimate (log intensity, higher = more binding, comparable within an allelic series)"
ACACTCAA,binding signal,[1],"12.5 upbm affinity estimate (log intensity, higher = more binding, comparable within an allelic series)"
same,binding signal,[2],"12.8 upbm affinity estimate (log intensity, higher = more binding, comparable within an allelic series)"
same,binding signal,[3],"12.3 upbm affinity estimate (log intensity, higher = more binding, comparable within an allelic series)"
same,binding signal,[4],"12.8 upbm affinity estimate (log intensity, higher = more binding, comparable within an allelic series)"
same,binding signal,[6],"10.6 upbm affinity estimate (log intensity, higher = more binding, comparable within an allelic series)"
ATCCACTC,binding signal,[1],"12.4 upbm affinity estimate (log intensity, higher = more binding, comparable within an allelic series)"
same,binding signal,[7],"12.5 upbm affinity estimate (log intensity, higher = more binding, comparable within an allelic series)"
TGCCCCCA,binding signal,[1],"9.77 upbm affinity estimate (log intensity, higher = more binding, comparable within an allelic series)"
same,binding signal,[2],"9.8 upbm affinity estimate (log intensity, higher = more binding, comparable within an allelic series)"
same,binding signal,[3],"9.76 upbm affinity estimate (log intensity, higher = more binding, comparable within an allelic series)"
same,binding signal,[4],"9.88 upbm affinity estimate (log intensity, higher = more binding, comparable within an allelic series)"
CCGACGTC,binding signal,[1],"9.19 upbm affinity estimate (log intensity, higher = more binding, comparable within an allelic series)"
same,binding signal,[2],"9.13 upbm affinity estimate (log intensity, higher = more binding, comparable within an allelic series)"
same,binding signal,[3],"9.23 upbm affinity estimate (log intensity, higher = more binding, comparable within an allelic series)"
same,binding signal,[4],"9.18 upbm affinity estimate (log intensity, higher = more binding, comparable within an allelic series)"
ACAAGTAC,binding signal,[1],"12.5 upbm affinity estimate (log intensity, higher = more binding, comparable within an allelic series)"
same,binding signal,[2],"12.9 upbm affinity estimate (log intensity, higher = more binding, comparable within an allelic series)"
same,binding signal,[8],"11.6 upbm affinity estimate (log intensity, higher = more binding, comparable within an allelic series)"
same,binding signal,[4],"12.9 upbm affinity estimate (log intensity, higher = more binding, comparable within an allelic series)"
ACGCCTTG,binding signal,[1],"9.82 upbm affinity estimate (log intensity, higher = more binding, comparable within an allelic series)"
same,binding signal,[2],"9.81 upbm affinity estimate (log intensity, higher = more binding, comparable within an allelic series)"
same,binding signal,[3],"9.74 upbm affinity estimate (log intensity, higher = more binding, comparable within an allelic series)"
same,binding signal,[4],"9.73 upbm affinity estimate (log intensity, higher = more binding, comparable within an allelic series)"
ACTATAAG,binding signal,[1],"11.5 upbm affinity estimate (log intensity, higher = more binding, comparable within an allelic series)"
same,binding signal,[3],"11.4 upbm affinity estimate (log intensity, higher = more binding, comparable within an allelic series)"
same,binding signal,[4],"11.8 upbm affinity estimate (log intensity, higher = more binding, comparable within an allelic series)"
GGTACTCA,binding signal,[1],"12.5 upbm affinity estimate (log intensity, higher = more binding, comparable within an allelic series)"
same,binding signal,[2],"12.9 upbm affinity estimate (log intensity, higher = more binding, comparable within an allelic series)"
same,binding signal,[3],"12.4 upbm affinity estimate (log intensity, higher = more binding, comparable within an allelic series)"
same,binding signal,[4],"12.9 upbm affinity estimate (log intensity, higher = more binding, comparable within an allelic series)"
same,binding signal,[7],"12.5 upbm affinity estimate (log intensity, higher = more binding, comparable within an allelic series)"
same,binding signal,[9],"12.6 upbm affinity estimate (log intensity, higher = more binding, comparable within an allelic series)"
GATCGGCC,binding signal,[1],"9.8 upbm affinity estimate (log intensity, higher = more binding, comparable within an allelic series)"
same,binding signal,[2],"9.89 upbm affinity estimate (log intensity, higher = more binding, comparable within an allelic series)"
same,binding signal,[3],"9.87 upbm affinity estimate (log intensity, higher = more binding, comparable within an allelic series)"
same,binding signal,[4],"9.9 upbm affinity estimate (log intensity, higher = more binding, comparable within an allelic series)"
CCCGGCCC,binding signal,[1],"9.77 upbm affinity estimate (log intensity, higher = more binding, comparable within an allelic series)"
same,binding signal,[2],"9.78 upbm affinity estimate (log intensity, higher = more binding, comparable within an allelic series)"
same,binding signal,[3],"9.81 upbm affinity estimate (log intensity, higher = more binding, comparable within an allelic series)"
same,binding signal,[4],"9.84 upbm affinity estimate (log intensity, higher = more binding, comparable within an allelic series)"
